Results published in PubChem BioAssay (NCI).
This is part of a sample that, as a whole, favours compounds with a hit. Of some 83,000 tested, about 20% had one in any assay.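 Plates (96-well) were seeded with cells, treated with compound at one concentration, and incubated for 48 hours before percent growth was determined.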 The source made the active and inactive calls. How the source made its calls: active means growth percent below 10; inactive means the rest.

How the values were obtained:
Experiment in all cases: NCI-60 one-dose screen, 48 h (100 = growth as untreated, 0 = no growth, -100 = all killed)
NCI-H226 lung = settings: 10 µM unless noted
NCI-H322M lung = settings: 10 µM unless noted
HOP-62 NSCLC = settings: 10 µM unless noted
NCI-H460 lung = settings: 10 µM unless noted
HOP-92 NSCLC = settings: 10 µM
NCI-H522 lung = settings: 10 µM unless noted
A549/ATCC NSCLC = settings: 10 µM unless noted
786-0 renal = settings: 10 µM unless noted
COLO 205 colon = settings: 10 µM unless noted
NCI-H23 lung = settings: 10 µM unless noted

Measured: growth

Nc1cc(-c2c[nH]c3ccc(Br)cc23)nc2cc(-c3c[nH]c4ccc(Br)cc34)nn12
inactive: NCI-H226 lung 55.3% | NCI-H322M lung 39.8% | HOP-62 NSCLC 40% | A549/ATCC NSCLC 17.7%
active: NCI-H460 lung -24.8% | HOP-92 NSCLC -12.1% | NCI-H522 lung -64% | 786-0 renal -50.3% | COLO 205 colon -50.5%

COc1cc(OC)cc(C(=O)Nc2cccc(C#Cc3cccc4[nH]nc(N)c34)c2)c1
inactive: NCI-H226 lung 30.8% | NCI-H322M lung 53.6% | HOP-62 NSCLC 39% | NCI-H460 lung 13% | HOP-92 NSCLC 43% | A549/ATCC NSCLC 33.7% | 786-0 renal 46.5%
active: NCI-H522 lung 2.45% | COLO 205 colon 6.38%

COc1ccccc1N1CCN(C2=CC(=O)C(C)=C(C)C2=O)CC1
inactive: NCI-H226 lung 96.9% | NCI-H322M lung 112% | HOP-62 NSCLC 103% | NCI-H460 lung 102% | HOP-92 NSCLC 117% | NCI-H522 lung 88.1% | A549/ATCC NSCLC 102% | 786-0 renal 108% | COLO 205 colon 112%

CCn1c2ccccc2c2cc(-n3nncc3-c3ccccc3)ccc21
inactive: NCI-H226 lung 47.8% | NCI-H322M lung 45.1% | HOP-62 NSCLC 66% | HOP-92 NSCLC 57.8% | A549/ATCC NSCLC 24.5% | 786-0 renal 31.6%
active: NCI-H460 lung 0.528% | NCI-H522 lung 4.55% | COLO 205 colon -10.9%

N#Cc1c(Nc2ccccc2)nn2c(-c3ccc([N+](=O)[O-])cc3)ccnc12
inactive: NCI-H23 lung 100% | NCI-H322M lung 102% | HOP-62 NSCLC 109% | NCI-H460 lung 99.3% | NCI-H522 lung 94.8% | A549/ATCC NSCLC 94.4% | 786-0 renal 98.3% | COLO 205 colon 107%

NC(N)=Nc1ccc(Oc2cccc(Nc3ccc(Cl)c(C(F)(F)F)c3)c2)cc1
inactive: NCI-H23 lung 47.4% | NCI-H322M lung 61.9% | HOP-62 NSCLC 13.4% | NCI-H522 lung 49% | A549/ATCC NSCLC 57.4% | 786-0 renal 53%
active: NCI-H460 lung 2.61% | COLO 205 colon -4.28%

NS(=O)(=O)c1ccc(Nc2nc(SCc3ccccc3)nc3ccccc23)cc1
inactive: NCI-H226 lung 76.8% | NCI-H322M lung 88.7% | HOP-62 NSCLC 86.2% | NCI-H460 lung 45.1% | HOP-92 NSCLC 55.4% | NCI-H522 lung 81.3% | A549/ATCC NSCLC 52.6% | 786-0 renal 40.3% | COLO 205 colon 79.6%

C=CCn1c(-c2nc3ccc(C(=C(C#N)C#N)c4ccccc4)cc3[nH]2)cc2cc(Br)ccc21
inactive: NCI-H226 lung 66.4% | NCI-H322M lung 70.6% | HOP-62 NSCLC 59.5% | NCI-H460 lung 42.2% | HOP-92 NSCLC 63% | NCI-H522 lung 60.2% | A549/ATCC NSCLC 51.7% | 786-0 renal 59.2% | COLO 205 colon 65.3%

Cc1ccc(-c2cc3nc(C(Cl)Cl)nc(C)n3n2)cc1
inactive: NCI-H226 lung 94.6% | NCI-H322M lung 101% | HOP-62 NSCLC 92.1% | NCI-H460 lung 95.1% | HOP-92 NSCLC 110% | NCI-H522 lung 104% | A549/ATCC NSCLC 108% | 786-0 renal 104% | COLO 205 colon 115%

Cc1ccc(CSc2nc(-c3ccc(Cl)cc3)c(C#N)c(N3CCNCC3)n2)cc1
inactive: NCI-H226 lung 90.2% | NCI-H322M lung 89% | HOP-62 NSCLC 80.3% | NCI-H460 lung 88.6% | HOP-92 NSCLC 15.9% | NCI-H522 lung 95% | A549/ATCC NSCLC 81.2% | 786-0 renal 66.8% | COLO 205 colon 109%

CCOC(=O)c1c(N)c(C#N)cn1-c1cc(OC)c(OC)c(OC)c1
inactive: NCI-H226 lung 110% | NCI-H322M lung 101% | HOP-62 NSCLC 101% | NCI-H460 lung 104% | HOP-92 NSCLC 79.1% | NCI-H522 lung 104% | A549/ATCC NSCLC 101% | 786-0 renal 103% | COLO 205 colon 122%

Cn1cc(-c2nnc(N)nc2-c2c[nH]c3ccc(F)cc23)c2cc(F)ccc21
inactive: NCI-H23 lung 83% | NCI-H322M lung 74% | HOP-62 NSCLC 58.7% | NCI-H460 lung 30.9% | NCI-H522 lung 57.5% | A549/ATCC NSCLC 82.2% | 786-0 renal 90% | COLO 205 colon 84.2%

CC(=O)c1ccc(Nc2nc(SCC(C)C)nc(-c3ccc(F)cc3)c2C#N)cc1
inactive: NCI-H226 lung 114% | NCI-H322M lung 116% | HOP-62 NSCLC 116% | NCI-H460 lung 109% | HOP-92 NSCLC 118% | NCI-H522 lung 103% | A549/ATCC NSCLC 109% | 786-0 renal 105% | COLO 205 colon 115%

COC(=O)c1ccc(NC2=C/C(=N/S(=O)(=O)c3ccc(C(=O)O)cc3)c3ccccc3C2=O)cc1
active: 786-0 renal 9.38%
inactive: NCI-H226 lung 32.7% | NCI-H322M lung 107% | HOP-62 NSCLC 88.2% | NCI-H460 lung 96.3% | HOP-92 NSCLC 23.3% | NCI-H522 lung 81.7% | A549/ATCC NSCLC 98.7% | COLO 205 colon 115%

Cc1ccc2c(c1)C13C(=C2Br)CCCN1C(=O)c1ccccc13 (stereo not drawn)
inactive: NCI-H226 lung 92.3% | NCI-H322M lung 97.5% | HOP-62 NSCLC 96.9% | NCI-H460 lung 105% | HOP-92 NSCLC 78.8% | NCI-H522 lung 80.8% | A549/ATCC NSCLC 98.1% | 786-0 renal 84.3% | COLO 205 colon 108%

O=c1[nH]c(Sc2sc3ccc(Cl)cc3c2CBr)nc(=S)[nH]1
inactive: NCI-H226 lung 55.1% | NCI-H322M lung 39.7% | HOP-62 NSCLC 28.2% | NCI-H460 lung 21.5% | NCI-H522 lung 13% | A549/ATCC NSCLC 39.8% | 786-0 renal 51% | COLO 205 colon 108%
active: HOP-92 NSCLC 1.66%

CCNC(=O)Oc1ccc(/C(=C(/C)c2ccccc2)c2ccc(OCCN3CCCCCC3)cc2)cc1
inactive: NCI-H226 lung 55% | NCI-H322M lung 71.1% | NCI-H522 lung 63.8% | A549/ATCC NSCLC 36.1%
active: HOP-62 NSCLC 6.15% | NCI-H460 lung -67.3% | HOP-92 NSCLC -12.8% | 786-0 renal -91.7% | COLO 205 colon -75.7%

COc1cccc(N2CCN(c3ncnc4c3[nH]c3ccc(F)cc34)C[C@H]2C)c1
inactive: NCI-H226 lung 33.5% | NCI-H322M lung 89.6% | HOP-62 NSCLC 56.6% | NCI-H460 lung 66.3% | HOP-92 NSCLC 53.3% | NCI-H522 lung 33.1% | A549/ATCC NSCLC 61% | 786-0 renal 71.4% | COLO 205 colon 61.4%

CCCCCCCn1cc2c(NCCc3ccccc3)ncnc2n1
inactive: NCI-H226 lung 103% | NCI-H322M lung 102% | HOP-62 NSCLC 94.1% | NCI-H460 lung 100% | HOP-92 NSCLC 94.2% | NCI-H522 lung 95.3% | A549/ATCC NSCLC 98.2% | 786-0 renal 99.5% | COLO 205 colon 129%
